Source: PubChem BioAssay AID1259415 (National Center for Advancing Translational Sciences (NCATS), 2018)
Among all 410,000 compounds or so, about 18,000 (4.4%) were called active. Not shown: some 7% with an inconclusive outcome. For the sample, actives were picked, then their nearest neighbours and some compounds at random. Values without a mark were called inactive. Cut-off read from the data, not from the text of the source: active = activity change below about -60%; inconclusive = no clear call, values can overlap the other calls; inactive = above about -39%.

Assay: qHTS Assay for inhibitors of the human cytomegalovirus (HCMV)
Conditions: HFF cells, HCMV-luciferase reporter, 72 h; at 57.5 µM; stronger effect = lower value
Summary of the method: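 Two-dose cell screen: HFF monolayers treated with compounds and infected with luciferase-expressing HCMV at 1 PFU/cell, 72 h at 37C, then lysed for luciferase measurement.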
% is set by controls: 0 for no effect and ±100 for the full control effect.

Compound | activity change, negative = inhibition
Cc1ccc(CSc2oc(-c3cccs3)nc2S(=O)(=O)c2ccc(C)cc2)cc1 | 12.7%
COc1ccc(N(C(=O)c2snc(C(N)=O)c2N)C(C(=O)NC2CCCC2)c2ccco2)cc1OC (stereo not given) | -8.05%
Cc1ccc(NC(=O)CCCNC(=O)c2ccc(Cl)cc2)cc1S(=O)(=O)N1CCCCC1 | -15.5%
COc1ccc(C(=O)N2CCCC(C(=O)c3ccccc3OC)C2)cc1OC (stereo not given) | -10.3%
COc1ccc(S(=O)(=O)N/N=C\c2ccc(OC)c(COc3ccc(C)cc3[N+](=O)[O-])c2)cc1 | 12.7%
COc1cc(-n2c(C)nc3cc(C(=O)NCc4ccco4)ccc32)cc(OC)c1OC | 17.2%
COc1ccccc1CNCc1ccc(C(=O)O)s1 | -9.76%
CCOc1ccc(N2CC(c3nc4ccccc4n3CCOc3ccc(OC)cc3)CC2=O)cc1 (stereo not given) | 23.3%
C=CCn1c(C)cc(C2=NNC(=NCC)SC2)c1C | -99.5% (active)
Cc1ccc([C@H]2C[C@H](O)[C@@H](n3cc(COC(=O)c4ccccc4)nn3)CN2CC2CCCCC2)cc1 | -100% (active)
CCOC(=O)C1CCC(CN(Cc2ccc(OC)cc2)S(=O)(=O)c2ccc(F)c(C(=O)Nc3cc(C)ccc3C)c2)CC1 (stereo not given) | -8.08%
O=C(CSc1nnnn1C1CCCC1)Nc1ccc2c(c1)OCCO2 | 15.2%
CCc1nnc(NC(=O)C2CCN(C(=O)c3ccccc3C)CC2)s1 | 17.6%
Cc1noc(/C=C/c2ccco2)c1S(=O)(=O)N1CCC(C(=O)N2CCc3ccccc32)CC1 | 47.1%
O=C(CSc1nc(=O)[nH]c2c1CCCC2)Nc1cc(C(F)(F)F)ccc1Cl | -20.6%
Cc1ccc(C)c(OCCC(=O)Nc2cccc(S(=O)(=O)N3CCCC3)c2)c1 | -23.7%
O=C(Nc1cccn(Cc2c(Cl)cccc2Cl)c1=O)c1ccc(Cl)cc1 | -83.3% (active)
COc1ccc(-c2noc(CCC(=O)N3CCN(c4cccc(C)c4)CC3)n2)cc1 | 1.95%
Cc1nc2nc(NCc3cccc(Br)c3)[nH]n2c(=O)c1Cc1ccccc1 | -3.03%
OCCN1CCN(c2ncnc3c2ncn3[C@H]2CN(Cc3ccco3)C[C@@H](CO)O2)CC1 | -21.8%
Cc1cccc(NC(=O)CSc2nc(-c3ccco3)cc(C(F)(F)F)n2)c1C | 1.83%
Cc1ccc(NC2=C(c3ccc(C(F)(F)F)cc3)C(=O)c3ccccc32)cc1F | -26.8%
CCN(CC)C(=O)CSc1nc2cc3c(cc2c(=O)n1CCCC(=O)NCc1ccc2c(c1)OCO2)OCO3 | -89.8% (active)
Cc1nc(N2CCOCC2)c2c(C)c(C(=O)Nc3ccc(C(F)(F)F)cc3)sc2n1 | -84.9% (active)
CC1CCCCC1NC(=O)CSc1nnc(N)s1 (stereo not given) | 41.4%
